TGFb SMAD3 inh = inhibitors of TGF-b signaling. Potency, µM (highest dose often 46.1 µM), actives largely listed as inhibitors. HepG2 CAGA-GFP TGF-b/SMAD3 reporter, GFP fluorescence, 18 h; TGF-beta stimulated, 500 pg/mL final. 1.2% of 410,000 active. AID 588855; further: nearly all actives have a fitted effect of over 65% in size
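Read-out: total well GFP (ex488/em500-530) summed from mean per-cell fluorescence. Cells: HEPG2 CAGA-GFP, 1% FBS DMEM, 18 h at 37 degrees C with 500 pg/mL final TGF-beta. Unstimulated wells served as the full-inhibition control; stimulated DMSO wells = 0%.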
TDP1 cell CPT = DT40-hTDP1 cell growth loss with CPT; chicken DT40 Tdp1-/-;hTDP1 cells + 20 nM CPT, ATP luminescence, 48 h; Potency, µM (series often up to 46.2 µM), hits mostly inhibitors; 12% of 420,000 active; AID 686979; further: nearly all actives have a fitted effect of over 55% in size
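Chicken DT40 Tdp1-/- cells complemented with human TDP1, 400 cells/well, exposed to compounds plus 20 nM camptothecin for at least 48 h at 37 C; viability read as ATP content by CellTiter-Glo luminescence.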
IL-1B inflam inh = blocks inflammasome-driven IL-1 beta release; THP-1 LPS/ATP IL-1B secretion, AlphaLISA, 16 h; stronger effect = lower value; AID 743279; activity change, % at 57.5 µM; 4.7% of 360,000 active; in the data active means activity change below about -50%; inconclusive means mostly about -30% to -49%
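Secreted IL-1B measured by AlphaLISA bead assay after 16 h compound exposure of THP-1 cells; compounds (final up to 57.5 uM) added 1 h before LPS (250 ng/mL) and ATP (1.25 mM) stimulation; lower signal means less secretion.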
TDP1 cell noCPT = qHTS for Inhibitors of human tyrosyl-DNA phosphodiesterase 1 (TDP1): qHTS in cells in absence of CPT; DT40 Tdp1-/- hTDP1 cells, no CPT, ATP luminescence, 48 h; Potency, µM (doses to about 46.2 µM), usual class: inhibitors; 15% of 420,000 active; AID 686978, 2013; further: nearly all actives have a fitted effect of over 55% in size
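Luminescent ATP content (CellTiter-Glo) served as the growth readout. Knockout chicken DT40 cells expressing human TDP1 were exposed to compounds without camptothecin for a minimum 48 hr at 37 °C.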
TDP1 block = blocks human tyrosyl-DNA phosphodiesterase 1; Q9NUW8; recombinant TDP1, AlphaScreen DNA substrate cleavage; Potency, µM (titrated, usually from 130 µM), actives largely listed as inhibitors; 0.28% of 350,000 active; AID 485290; further: nearly all actives have a fitted effect of over 40% in size
Target sequence (Q9NUW8 whole entry, looked up): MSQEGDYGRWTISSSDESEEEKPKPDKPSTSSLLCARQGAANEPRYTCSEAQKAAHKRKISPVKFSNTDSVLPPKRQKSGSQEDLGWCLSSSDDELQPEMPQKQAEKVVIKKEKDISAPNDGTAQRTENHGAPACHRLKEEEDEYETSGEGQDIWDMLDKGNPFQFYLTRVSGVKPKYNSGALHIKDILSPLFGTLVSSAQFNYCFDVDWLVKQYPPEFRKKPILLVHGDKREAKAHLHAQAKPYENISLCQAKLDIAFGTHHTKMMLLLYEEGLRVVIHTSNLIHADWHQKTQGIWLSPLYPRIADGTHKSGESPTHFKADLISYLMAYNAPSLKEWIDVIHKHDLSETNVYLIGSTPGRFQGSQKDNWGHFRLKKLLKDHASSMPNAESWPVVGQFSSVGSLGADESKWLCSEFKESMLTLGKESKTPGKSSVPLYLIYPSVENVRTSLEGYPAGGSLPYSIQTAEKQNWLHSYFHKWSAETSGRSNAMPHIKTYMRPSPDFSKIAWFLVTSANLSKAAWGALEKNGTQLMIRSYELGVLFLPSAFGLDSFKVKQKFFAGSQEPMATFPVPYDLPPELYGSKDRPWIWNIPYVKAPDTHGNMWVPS
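Enzyme-compound mixtures sat 15 min at room temperature, followed by a 5 min reaction with 15 nM final substrate and 10 min with AlphaScreen beads. Recombinant human Tdp1 was used at 1 nM final.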
HepG2 viability = kills HepG2 cells in TGF-b inhibitor counter-screen | HepG2 CAGA-GFP viability, ATP luminescence, 18 h | Potency, µM (titrated, usually from 46.1 µM), hits mostly cytotoxic | 0.76% of 410,000 active | AID 588856
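HepG2 CAGA-GFP cells (1000/well, DMEM with 1% FBS) received compound, then TGF-beta at 500 pg/mL final, and were incubated 18 hours at 37 degrees C. Viability was read by CellTiter-Glo luminescence. Media-only wells were set as complete cell-killing and DMSO as no toxicity.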
Of the large screens only hits and unclear results are named; the others gave an inactive call. In the library only some 18% were active in any assay of this set; here they are far more common. Unless noted, the call rests on the fitted dose curve; in most records, active means well fitted curve in the direction sought with a large enough effect; inconclusive means small, poorly fitted or top-dose-only effect, or another doubt; inactive means no such curve, though single readings can be large; an effect the other way counts as inactive or inconclusive.

CCC(C)(C)NC(=O)c1cc([N+](=O)[O-])ccc1N1CCOCC1	none
Cc1ccc(-n2c(SCc3cn4ccsc4n3)nc3ccccc3c2=O)cc1	TGFb SMAD3 inh inconclusive, TDP1 cell CPT inconclusive, TDP1 cell noCPT 21µM
Cc1ccc(CNC(=O)c2cc(-c3ccccc3)nn2CC2CC(c3cccnc3)=NO2)cc1 (stereo not drawn)	TGFb SMAD3 inh inconclusive, TDP1 cell noCPT inconclusive (no result: TDP1 block)
COc1ccc(CC(=O)Nc2ccc(-c3cn4ccc(C)cc4n3)cc2)cc1	TDP1 cell CPT 5.8µM, TDP1 cell noCPT 5.2µM
CCCCOc1ccccc1C(=O)Nc1nonc1-c1ccccc1	TGFb SMAD3 inh inconclusive, TDP1 cell CPT inconclusive, TDP1 cell noCPT inconclusive (no result: IL-1B inflam inh)
COC(=O)c1ccccc1NC(=O)[C@H]1O[C@@H]2OC(C)(C)O[C@@H]2[C@H]2OC(C)(C)O[C@H]21	none (no result: IL-1B inflam inh)
COC(=O)C(CCSC)NC(=O)Cn1ncc2c(=O)oc3ccccc3c21 (stereo not drawn)	TDP1 cell CPT inconclusive, IL-1B inflam inh -55.0
Cc1ccc(C)c(NC(=O)N2CC=C(c3c[nH]c4ccccc34)CC2)c1	TDP1 cell CPT inconclusive, TDP1 cell noCPT inconclusive (no result: IL-1B inflam inh)
O=C(OCC(=O)N1CCN(c2ccccc2)CC1)c1ccc2ncsc2c1	none (no result: TDP1 block)
CC(C)N1CCc2c(sc(NC(=O)c3ccc(S(=O)(=O)N4CCOCC4)cc3)c2C#N)C1	TDP1 cell CPT 23µM, TDP1 cell noCPT 21µM
O=C(Nc1ccc(F)cc1)Nc1ccccc1N1CCCCC1	TGFb SMAD3 inh inconclusive, TDP1 cell CPT inconclusive, TDP1 cell noCPT inconclusive
CCCCn1nc(C(=O)Nc2cc(C(F)(F)F)ccc2N2CCOCC2)ccc1=O	TGFb SMAD3 inh inconclusive, TDP1 cell CPT 23µM, TDP1 cell noCPT 3.7µM
N#CCCN(C(=O)COC(=O)c1cc(=O)[nH]c2ccccc12)c1ccccc1	none
CC(=NNC1=NCCN1)c1cn(C2=NCCN2)nc1C	none (no result: TDP1 block)
CCCCc1cc(=O)oc2c(C)c(OCC(=O)N3CCCC3)ccc12	TGFb SMAD3 inh inconclusive, TDP1 cell CPT inconclusive, IL-1B inflam inh inconclusive, TDP1 cell noCPT inconclusive
CCC(=O)N1CCc2cc(S(=O)(=O)CCC(=O)N3CCN(c4cccc(C)c4C)CC3)ccc21	none (no result: IL-1B inflam inh)
O=C1CCCN2N=C(SCC(=O)Nc3cccc(Cl)c3)SC2=N1	TDP1 cell CPT 16µM, TDP1 cell noCPT 21µM
CCCCC[C@@H](C)N1C[C@H](COCc2ccccc2)Oc2cc(N3CC[C@@H](O)C3)ccc2S1(=O)=O	TDP1 cell CPT inconclusive, TDP1 cell noCPT 21µM (no result: TGFb SMAD3 inh, TDP1 block, HepG2 viability)
Cc1ccc(Cl)cc1NC(=O)c1ccccc1OCC(=O)Nc1ccc(Cl)cc1	TDP1 cell CPT inconclusive, TDP1 cell noCPT 5.8µM
O=C(COc1cccc(NC(=O)c2cccc([N+](=O)[O-])c2)c1)c1ccc(Br)cc1	TGFb SMAD3 inh inconclusive, TDP1 cell CPT inconclusive, IL-1B inflam inh -72, TDP1 cell noCPT inconclusive
CCCn1c(CC)nc([N+](=O)[O-])c1Sc1ccc(C)cc1	IL-1B inflam inh -68
CC(C)c1ccc(NC(=O)CS(=O)(=O)c2cccc3nsnc23)cc1	TDP1 cell noCPT inconclusive (no result: IL-1B inflam inh)
COc1ccc(CN(Cc2cccn2C)C(=O)c2cc3cc(OC)ccc3[nH]2)cc1	TDP1 cell CPT inconclusive, IL-1B inflam inh -80.8, TDP1 cell noCPT inconclusive
CC(C)(C)[C@@H]1COC(=O)[C@H](Cc2ccc(F)cc2)C/C=C\C[C@@H](CC(=O)N(CCO)Cc2ccccc2)C(=O)N1	TGFb SMAD3 inh inconclusive, TDP1 cell CPT 16µM, TDP1 cell noCPT 21µM
COC(=O)C1=C(C)N(Cc2ccccc2)C(=NCCc2ccccn2)N[C@H]1c1cccc(C(F)(F)F)c1	TGFb SMAD3 inh inconclusive, TDP1 cell CPT 7.3µM, TDP1 cell noCPT 15µM
COc1ccc(-c2csc3ncnc(N4CCN(S(=O)(=O)c5cccc(Br)c5)CC4)c23)cc1	TDP1 cell CPT 23.1µM, TDP1 cell noCPT 9.2µM
